{"source": "PubChem BioAssay (EPA / NIEHS)", "note": "Several values for one entry are separate records, joined by “and”; a condition that tells them apart may be missing. Equal values may be shown once. A structure can be active in one record and inactive in another. Activity calls are given as the source filed them. How the source made its calls: active means hit-call score of the fitted dose curve at least 0.9, where 1 is the maximum; inactive means score below 0.9."}
{"test": "CCTE_Shafer_MEA_dev_network_spike_number: CCTE's Neural Network Formation Assay for Number of Network Spikes, Shafer Lab (AID 2284048);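 further: synchronized bursts across electrodes counted on days 5 7 9 12 and integrated as AUC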;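 on AC50: fit as a loss of signal meaning fewer network spikes than DMSO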", "experimental": "CCTE_Shafer_MEA_dev assay is conducted using Axion Biosystems 48 well microelectrode array (MEA) plates and Maestro recording system. Each well of the MEA plate contains a grid of 16 microelectrodes embedded in the culture surface. Electrically active cells, such as neurons, can be cultured over the electrodes, and electrical activity in these cells can be recorded extracellularly. The spontaneous firing of neurons is captured from each electrode on a microsecond timescale providing both temporally and spatially precise data. […] The CCTE_Shafer_MEA_dev assay uses primary cultures of rat cortical neurons. Recordings are made on days post-plating 5, 7, 9 and 12. As these cultures mature over time, neural networks develop functional activity and form cohesive networks in which electrical activity can be highly coordinated. CCTE_Shafer_MEA_dev_network_spike_number is 1 of 19 assay components of the CCTE_Shafer_MEA_dev assay. It measures the number of network spikes (temporally-clustered groups of action potential firing across multiple electrodes) during a recording in a microelectrode array (MEA) using Axion Biosystems Maestro 768 channel amplifier with the AxIS adaptive spike detector. To collapse across multiple recordings made on days post-plating 5, 7, 9 and 12, the trapezoidal area-under-the-curve of the component is calculated.Data from the assay component CCTE_Shafer_MEA_dev_network_spike_number was analyzed into 1 assay endpoint. This assay endpoint, CCTE_Shafer_MEA_dev_network_spike_number, was analyzed in the negative analysis fitting direction relative to DMSO as the negative control and baseline of activity. Using a type of functional reporter, gain or loss-of-signal activity can be used to understand electrical activity.\nOn the day prior to culture, each well was coated thoroughly with 150 uL of 0.05% polyethyleneimine (PEI, Sigma Cat P3143) in 50 mM HEPES (Sigma Cat H7523) at a pH of 8. The plate was incubated at 37C for one hour. PEI was rinsed out with 500 uL of sterile water three times. Plates were stored at 4C until the day of culture. This culture was plated at a seeding density of 1.5 x 10^5 cells/well on a 48-well MEA plate, prepared as described above. Cells were administered via a 25 uL media/laminin ([…]; Sigma Cat L2020-1MG) drop directly onto the microelectrode array, as adding the cells with the laminin results in better attachment than pre-coating with laminin. After 2 hours, an additional 475 uL of cortical media was added and the cells returned to the incubator. Exposure starts at day 0 of plating and is continued over twelve days of network development until the experiment is terminated. Cells are fed with fresh medium on DIV 5 and 9, following the recordings on those days. The entire volume of media in the well is exchanged and any vehicle or compound treatment is renewed. Complete details are found in OP-NHEERL/ISTD/SBB/TJS/2015-03-r0 (available on request, email shafer.tim@epa.gov). Measurement of the electrical activity is non-invasive, and recordings can be made from the same plate over multiple different days of the culture. In cortical neurons, this allows for the measurement of extracellular action potentials over the period during which networks form in the MEA plate."}
{"compound": "O=S(=O)(O)C(F)(F)C(F)(F)C(F)(F)C(F)(F)F", "outcome": "inactive"}
{"compound": "CCC(C)(c1ccc(O)cc1)c1ccc(O)cc1", "outcome": "inactive"}
{"compound": "Clc1ccc(C(c2ccccc2Cl)C(Cl)(Cl)Cl)cc1", "note": "(stereo not drawn)", "AC50": "2.71 µM (active)"}
{"compound": "CO/C=C(/C(=O)OC)c1ccccc1COc1cccc(C(F)(F)F)n1", "AC50": "179 nM (active) and 398 nM (active)"}
{"compound": "COc1ccc(O)c(C(C)(C)C)c1", "outcome": "inactive"}
{"compound": "O=C(O)C(F)(F)C(F)(F)C(F)(F)C(F)(F)C(F)(F)C(F)(F)C(F)(F)C(F)(F)F", "outcome": "inactive"}
{"compound": "ClC1=C(Cl)[C@]2(Cl)[C@@H]3[C@H]4C[C@H]([C@@H]5O[C@H]45)[C@@H]3[C@@]1(Cl)C2(Cl)Cl", "outcome": "inactive"}
{"compound": "CCOP(=S)(OCC)SCSC(C)(C)C", "AC50": "18.9 µM (active)", "outcome": "inactive"}
{"compound": "ClC(Cl)=C(c1ccc(Cl)cc1)c1ccc(Cl)cc1", "AC50": "1.23 µM (active)"}
{"compound": "ClC1=C(Cl)[C@]2(Cl)[C@@H]3[C@@H]4C[C@@H]([C@H]5O[C@@H]45)[C@@H]3[C@@]1(Cl)C2(Cl)Cl", "AC50": "0.492 µM (active)"}
{"compound": "C=CC(N)=O", "outcome": "inactive"}
{"compound": "c1cc2ccc3cccc4ccc(c1)c2c34", "outcome": "inactive"}
{"compound": "ClC1=C(Cl)[C@]2(Cl)[C@@H]3[C@@H](Cl)[C@H]4O[C@H]4[C@@H]3C1(Cl)C2(Cl)Cl", "AC50": "2.98 µM (active)"}
{"compound": "O=C(O)C(F)(F)C(F)(F)C(F)(F)C(F)(F)C(F)(F)F", "outcome": "inactive"}
{"compound": "Oc1ccc(C(c2ccc(O)cc2)(C(F)(F)F)C(F)(F)F)cc1", "outcome": "inactive"}
{"compound": "O=S(=O)(O)C(F)(F)C(F)(F)C(F)(F)C(F)(F)C(F)(F)C(F)(F)F", "outcome": "inactive"}
{"compound": "NS(=O)(=O)C(F)(F)C(F)(F)C(F)(F)C(F)(F)C(F)(F)C(F)(F)C(F)(F)C(F)(F)F", "outcome": "inactive"}
